Calls of active or inactive are those of the source.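 The calls were made as follows: active = compounds whose cell count with miR-34 switched on is under 0.7 times the count with it off; inactive = the rest.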
Experiment: sensitizers of A549 cells to miR-34 induction, primary screen, imaging, A549 dox-inducible miR-34, nuclei and caspase counts (AID 1347080); also: test concentration not given here
Conditions: A549 miR-34 inducible, Hoechst nuclei count, 48 h
[1] = stronger effect = lower value, cell number ratio, induced over uninduced
[2] = measured here: relative caspase fold change +Dox/-Dox
[3] = measured here: total cells with miR-34 induction, stronger effect = lower value
[4] = measured here: total cells without miR-34 induction

With `O=P(O)(O)OC1[C@@H](O)[C@H](O)C(O)[C@H](O)[C@@H]1O` (stereo partly specified) as the compound, how does the fold change [1] read?
The fold change was 0.924 (inactive).

What about the fold change [2] of the same compound?
The fold change was 0.602.

What about the cell count [3] of the same compound?
The cell count was 5550.

And the cell count [4]?
The cell count was 6010.

Which fold change [1] does the source give for `CCCCCCCCCCCCCCCCCC(=O)NCCS(=O)(=O)O` here?
The fold change was 1.11 (inactive).

And the fold change [2]?
Its fold change is 0.61.

And the cell count [3]?
Its cell count is 6120.

What about the cell count [4] of the same compound?
The cell count was 5530.

With `O=C1OC2(c3ccc(O)cc3Oc3cc(Oc4ccc(O)cc4)ccc32)c2ccccc21` (stereo unspecified) as the compound, how does the fold change [1] read?
The fold change was 0.956 (inactive).

What about the fold change [2] of the same compound?
Its fold change is 1.49.

And the cell count [3]?
Its cell count is 6230.

And the cell count [4]?
The cell count was 6520.

For `CC(CN1CCC(n2c(=O)[nH]c3cc(Cl)ccc32)CC1)NC(=O)c1ccc2ccccc2c1` (stereo unspecified), which fold change [1] is on record?
Its fold change is 1.08 (inactive).

What about the fold change [2] of the same compound?
Its fold change is 1.2.

And the cell count [3]?
Its cell count is 5810.

What about the cell count [4] of the same compound?
Its cell count is 5380.

— PubChem BioAssay
